Assay results reported in the supplement of paper PMC6555819.

Experiments:
Experiment in all cases: PBM binding z-score (relative to random genomic background probes); higher = stronger binding; sequences stand for … in GC…GCGATTGACAGCGTAGAATGAAGG
[1] = test system: FXR:RXRa (NR concentration 270 nM, RXRa partner concentration 90 nM)
Procedure, shortened: (§1)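 Scanned fluorescence from custom Agilent 4×180K protein-binding microarrays was regression-normalized. Binding z-scores use random background probes as reference. Ligand-free nuclear receptor dimers were incubated on the arrays for 1 h and detected with antibodies against each partner (one per run).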

[2] = test system: LXRa:RXRa (NR concentration 270 nM, RXRa partner concentration 90 nM)
Procedure, shortened: as §1

[3] = test system: LXRa homodimer (NR concentration 270 nM)
Procedure, shortened: as §1

[4] = test system: LXRb:RXRa (NR concentration 270 nM, RXRa partner concentration 90 nM)
Procedure, shortened: as §1

[5] = test system: LXRb homodimer (NR concentration 270 nM)
Procedure, shortened: as §1

[6] = test system: PPARa:RXRa (NR concentration 270 nM, RXRa partner concentration 90 nM)
Procedure, shortened: as §1

[7] = test system: PPARg:RXRa (NR concentration 180 nM, RXRa partner concentration 90 nM)
Procedure, shortened: as §1

[8] = test system: PPARg:RXRa 270nM:90nM, anti-RXR (NR concentration 270 nM, RXRa partner concentration 90 nM)
Procedure, shortened: as §1

[9] = test system: PPARg:RXRa 30nM:10nM, anti-RXR (NR concentration 30 nM, RXRa partner concentration 10 nM)
Procedure, shortened: as §1

[10] = test system: PPARg:RXRa 90nM:30nM, anti-RXR (NR concentration 90 nM, RXRa partner concentration 30 nM)
Procedure, shortened: as §1

[11] = test system: PPARg:RXRa DBDmut IVT, anti-RXR (DBD mutation: RXRa K156A/R161A, NR concentration 270 nM, RXRa partner concentration 90 nM)
Procedure, shortened: as §1

[12] = test system: PPARg:RXRa IVT, anti-PPARg (NR concentration 270 nM, RXRa partner concentration 90 nM)
Procedure, shortened: as §1

[13] = test system: PPARg DBDmut:RXRa IVT, anti-PPARg (DBD mutation: PPARg1 K132A/R137A, NR concentration 270 nM, RXRa partner concentration 90 nM)
Procedure, shortened: as §1

[14] = test system: PPARg DBDmut IVT, anti-PPARg (DBD mutation: PPARg1 K132A/R137A, NR concentration 270 nM)
Procedure, shortened: as §1

[15] = test system: PPARg homodimer (NR concentration 180 nM)
Procedure, shortened: as §1

[16] = test system: PXR:RXRa (NR concentration 270 nM, RXRa partner concentration 90 nM)
Procedure, shortened: as §1

[17] = test system: PXR homodimer (NR concentration 270 nM)
Procedure, shortened: as §1

[18] = test system: RARa:RXR (NR concentration 270 nM, RXRa partner concentration 90 nM)
Procedure, shortened: as §1

[19] = test system: RARa homodimer (NR concentration 270 nM)
Procedure, shortened: as §1

[20] = test system: RARb:RXRa (NR concentration 270 nM, RXRa partner concentration 90 nM)
Procedure, shortened: as §1

Sequence	PBM binding z-score [1]	PBM binding z-score [2]	PBM binding z-score [3]	PBM binding z-score [4]	PBM binding z-score [5]	PBM binding z-score [6]	PBM binding z-score [7]	PBM binding z-score [8]	PBM binding z-score [9]	PBM binding z-score [10]	PBM binding z-score [11]	PBM binding z-score [12]	PBM binding z-score [13]	PBM binding z-score [14]	PBM binding z-score [15]	PBM binding z-score [16]	PBM binding z-score [17]	PBM binding z-score [18]	PBM binding z-score [19]	PBM binding z-score [20]
TAGCCTAGGTCATTGGGACAGTATAGTACGCATC	4.69	3.35	0.922	2.45	0.648	3.84	3.81	3.69	1.27	2.57	3.11	3.8	1.3	0.736	2.9	1.78	-0.233	2.5	0.512	3.75
CGTCCAAGGTCATAGGAGATCAGTGAAGACAGAT	6.93	5.5	1.32	3.92	0.511	5.4	4.74	4.9	2.45	3.71	3.22	3.43	1.2	0.671	2.99	4.44	1.37	4.47	0.926	4.89
TATACAGGGTTAAAGGCCAGAGTACGAATGTCGA	2.5	2.59	0.356	1.91	0.834	3.84	5.07	5.44	3.04	4.7	0.697	2.95	1.23	1.68	1.75	1.82	0.41	2.44	0.668	2.13
AATACAGGGTCACTAGGCCAGAGTTGGTACGAAT	6.05	4.87	0.807	3.75	0.616	5.99	8.38	6.63	3.71	5.85	4.05	5.77	1.25	0.486	2.23	3.38	0.712	4.44	0.618	4.29
ATCTCTTGGTAAGACTCAGTTCAGTGAAGAACGC	0.584	0.976	0.839	0.676	1.08	0.0896	-0.159	0.141	0.448	0.216	0.682	0.216	1.42	1.19	1.11	1.12	2.04	0.274	1.84	0.518
TCGAGTAGGTTCGTCGGGGCATTCAGCCAACATA	0.282	0.37	-0.315	0.726	-0.765	0.757	-0.436	0.394	0.955	0.64	0.771	-0.0233	-1.34	-1.13	-0.174	0.391	-0.361	0.296	-0.807	0.556
ACTATTAGTTTAGACGAGGGCAACCGATAGGTTG	0.453	0.483	0.356	0.275	0.368	0.386	0.651	0.246	-0.0368	-0.045	0.00795	0.402	0.0772	1.14	0.811	1.29	0.902	1.26	1.02	1.25
